Laboratory results: PubChem BioAssay (NCATS)
Inconclusive results are not listed. Active and inactive are the calls of the source. The call rests on the fitted dose curve; in most records, active means well fitted curve in the direction sought with a large enough effect; inconclusive means small, poorly fitted or top-dose-only effect, or another doubt; inactive means no such curve, though single readings can be large; an effect the other way counts as inactive or inconclusive.

What was measured:
HACAT = experiment: qHTS assay to identify novel small-molecules to repurpose for Merkel cell carcinoma treatment (AID 1296009); conditions: MCC and control cell lines, CellTiter-Glo viability, 72 h; at 44.8 µM (top of the series) unless noted; further: nearly all actives have a fitted effect of over 60% in size
In short: (§1)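 Viability readout: ATP luminescence (CellTiter-Glo) after 72 hr drug exposure at 37 degree celsius. Dose-response format was 8 points for NPC and 11 points for MIPE; data normalized to in-plate controls.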

HEK293T = experiment: as above; conditions: MCC and control cell lines, CellTiter-Glo viability, 72 h; series mostly up to 44.8 µM
In short: as §1

C33A = experiment: Primary qHTS to identify gynecologic anti-cancer compounds using libraries of approved drugs and bioactive compounds (AID 1345084); conditions: Gynecologic cancer cell panel viability, ATPlite luminescence, 48 h; series mostly up to 57.5 µM; further: on the % scale 0 is the no-effect control and ±100 the full control effect; nearly all actives have a fitted effect of over 55% in size
In short: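 Cells, 1,000 per well, were allowed to settle for 16 h at 37 C before compound addition. Five concentrations were tested for 48 h, and viability was read by ATPlite luminescence after 15 min at room temperature.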

O=C(c1ccc(C#Cc2cccc(F)c2)cn1)N1CC2CC2C1 (stereo not given)
inactive: outcome (HACAT) | Potency (HEK293T) | Potency (C33A)

CC(C)c1cc2c(c(O)c1O[C@@H]1O[C@H](CO)[C@@H](O)[C@H](O)[C@H]1O)CC1(O)CCC(O)C(C)(C)C1CC2 (stereo not given in full)
inactive: outcome (HACAT) inactive [at 17.4 µM] | Potency (HEK293T) | Potency (C33A)

C[C@@H]1C/C=C/C=C\C=C\C=C\[C@H](O[C@@H]2O[C@H](C)[C@@H](O)[C@H](N)[C@@H]2O)C[C@@H]2O[C@](O)(C[C@@H](O)C[C@H]3O[C@@H]3/C=C/C(=O)O1)C[C@H](O)[C@H]2C(=O)O
inactive: outcome (HACAT) inactive [at 17.4 µM] | Potency (HEK293T) | Potency (C33A)

CC(=O)C1CCC2(C)C3=C(CCC12C)C1(C)CCC(=O)C(C)(C)C1CC3 (stereo not given)
inactive: outcome (HACAT) | Potency (HEK293T) | Potency (C33A)

C[C@@H]1O[C@@H](OC[C@H]2O[C@@H](OCC3CCC4CC3C4(C)C)[C@H](O)[C@@H](O)[C@@H]2O)[C@H](O)[C@H](O)[C@H]1O (stereo not given in full)
inactive: outcome (HACAT) inactive [at 17.4 µM] | Potency (HEK293T) | Potency (C33A)

C/C=C/C=C/C=C/C(=O)O[C@@H]1[C@@H](OC)C2=C(C(=O)N(C(C)C(=O)O)C2)[C@@]2(C)CCCC(C)(C)[C@H]12 (stereo not given in full)
inactive: outcome (HACAT) inactive [at 17.4 µM] | Potency (HEK293T) | Potency (C33A)

NC(Cc1c[nH]c2ccccc12)C(=O)NC(CCC(=O)O)C(=O)O (stereo not given)
inactive: outcome (HACAT) | Potency (HEK293T) | Potency (C33A)

CN1CC[C@@H](NC(=O)Nc2ccc(C#N)cc2)C[C@@H]1c1nc2ccccc2[nH]1
inactive: outcome (HACAT) | Potency (HEK293T) | Potency (C33A)

CCc1c(CC(N)=O)c2cc(OCCCP(=O)(O)O)ccc2n1Cc1ccccc1
inactive: outcome (HACAT) | Potency (HEK293T) | Potency (C33A)

COc1cccc(-n2nc(C(=O)O)cc2-c2ccc(C3CCCCC3)c(Cl)c2)c1
inactive: outcome (HACAT) | Potency (HEK293T) | Potency (C33A)

OC[C@H]1O[C@@H](Oc2ccc3c(c2)OC[C@H]2c4cc5c(cc4O[C@@H]32)OCO5)[C@H](O)[C@@H](O)[C@@H]1O
inactive: outcome (HACAT) inactive [at 17.4 µM] | Potency (HEK293T) | Potency (C33A)

C=C1[C@H]2[C@H](O[C@@H]3O[C@H](COC(=O)/C=C/c4cc(OC)c(O)c(OC)c4)[C@@H](O)[C@H](O)[C@H]3O)OC=C(C(=O)O)[C@H]2C[C@@H]1O
inactive: outcome (HACAT) inactive [at 17.4 µM] | Potency (HEK293T) | Potency (C33A)

C[C@@H]1CC[C@H]2C(C)(C)[C@H](O)[C@H](O)C[C@]2(C)[C@@]12Cc1c(O)cc3c(c1O2)CNC3=O
inactive: outcome (HACAT) | Potency (HEK293T) | Potency (C33A)

C1CCN2CC3C[C@@H](CN4CCCC[C@@H]34)[C@H]2C1
inactive: outcome (HACAT) | Potency (HEK293T) | Potency (C33A)

CCC1CC2C(C)=CC3CCCCC3C2(C)C2(OC(=O)C(C)(O)OC2=O)O1 (stereo not given)
inactive: outcome (HACAT) | Potency (HEK293T) | Potency (C33A)

C/C(=C/CO)CC[C@@H]1[C@@]2(C)CCC[C@](C)(C(=O)O)C2CC[C@@]1(C)O (stereo not given in full)
inactive: outcome (HACAT) | Potency (HEK293T) | Potency (C33A)

CC(C)C1(O[C@@H]2O[C@H](CO)[C@@H](O)[C@H](O)[C@H]2O)CC=C(CO)CC1 (stereo not given in full)
inactive: outcome (HACAT) | Potency (HEK293T) | Potency (C33A)

O=C(O)c1cc(O[C@@H]2O[C@H](CO[C@@H]3OC[C@@H](O)[C@H](O)[C@H]3O)[C@@H](O)[C@H](O)[C@H]2O)c2ccccc2c1O
inactive: outcome (HACAT) inactive [at 17.4 µM] | Potency (HEK293T) | Potency (C33A)

CNC(=O)COC(=O)NCCC1CCN(c2cccc(C)n2)CC1
inactive: outcome (HACAT) | Potency (HEK293T) | Potency (C33A)

CC1(C)C[C@H]2C3=CCC4[C@@]5(C)CC[C@H](O[C@H]6O[C@H](C(=O)O)[C@@H](O)[C@H](O)[C@H]6O[C@H]6O[C@H](CO)[C@@H](O)[C@H](O)[C@H]6O[C@@H]6O[C@H](CO)[C@@H](O)[C@H](O)[C@H]6O)[C@](C)(CO)C5CC[C@@]4(C)[C@]3(C)CC[C@@]2(C)[C@H](O[C@@H]2OC[C@H](O)[C@H](OC3O[C@H](CO)[C@@H](O)[C@H](O)[C@H]3O)[C@H]2O)[C@@H]1O (stereo not given in full)
inactive: outcome (HACAT) inactive [at 9.27 µM] | outcome (HEK293T) inactive [at 9.27 µM] | activity change, negative = cytotoxicity (C33A) 3.46% [at 6.55 µM]

CCC/C=C/C(=O)O[C@H]1CC(C)(C)CC2[C@]13[C@H](O)O[C@@]21CCC2[C@@]4(C)CC[C@H](O[C@@H]5O[C@H](C(=O)O)[C@@H](O)[C@H](O[C@@H]6O[C@H](CO)[C@H](O)[C@H](O)[C@H]6O[C@@H]6O[C@@H](C)[C@H](O)[C@@H](O)[C@H]6O[C@@H]6OC[C@](O)(CO)[C@H]6O)[C@H]5O[C@@H]5O[C@H](CO)[C@H](O)[C@H](O)[C@H]5O)C(C)(C)C4CC[C@@]2(C)[C@]1(C)C[C@H]3OC(C)=O (stereo not given in full)
inactive: outcome (HACAT) inactive [at 9.27 µM] | outcome (HEK293T) inactive [at 9.27 µM] | activity change, negative = cytotoxicity (C33A) -4.15% [at 6.55 µM]

CC1CCC2(NC1)OC1C(=O)C3C4CCC5CC(O[C@@H]6O[C@H](CO)[C@@H](O)[C@H](O)[C@H]6O[C@@H]6O[C@@H](C)[C@H](O)[C@@H](O)[C@H]6O)CCC5(C)C4CCC3(C)C1C2C (stereo not given in full)
inactive: outcome (HACAT) inactive [at 17.4 µM] | Potency (HEK293T) | Potency (C33A)

C=C(C(=O)O)C1CCC(C)C2CCC(=O)OC2(C)C1 (stereo not given)
inactive: outcome (HACAT) | Potency (HEK293T) | Potency (C33A)

O=c1ccn(C2OC(CO)C(O)C2O)c(=O)[nH]1 (stereo not given)
inactive: outcome (HACAT) | Potency (HEK293T) | Potency (C33A)

OC[C@H]1O[C@@H](OC(CCCCc2ccc(O)cc2)CCc2ccc(O)cc2)[C@H](O[C@@H]2OC[C@](O)(CO)[C@H]2O)[C@@H](O)[C@@H]1O (stereo not given in full)
inactive: outcome (HACAT) inactive [at 17.4 µM] | Potency (HEK293T) | Potency (C33A)

CC1(C)C(=O)N2c3ccccc3[C@]3(CC(n4cnc5ccccc5c4=O)C(=O)O3)[C@H]2N1O (stereo not given in full)
inactive: outcome (HACAT) inactive [at 17.4 µM] | Potency (HEK293T) | Potency (C33A)

C[C@@H]1O[C@@H](O[C@H]2[C@H](OC(=O)[C@]34CCC(C)(C)C[C@H]3C3=CCC5[C@@]6(C)C[C@H](O)[C@H](O[C@@H]7O[C@H](CO[C@@H]8OC[C@H](O)[C@H](O)[C@H]8O)[C@@H](O)[C@H](O)[C@H]7O)C(C)(C)C6CC[C@@]5(C)[C@]3(C)C[C@H]4O)OC[C@@H](O)[C@@H]2O)[C@H](O)[C@H](O[C@@H]2OC[C@](O)(CO)[C@H]2O)[C@H]1O[C@@H]1OC[C@H](O)[C@H](O[C@@H]2OC[C@@H](O)[C@H](O)[C@H]2O)[C@H]1O (stereo not given in full)
inactive: outcome (HACAT) inactive [at 9.27 µM] | outcome (HEK293T) inactive [at 9.27 µM] | activity change, negative = cytotoxicity (C33A) -0.101% [at 6.55 µM]

COC(=O)C1=CO[C@@H](O[C@@H]2O[C@H](CO)[C@@H](O)[C@H](O)[C@H]2O)[C@@H]2[C@@H](C(=O)OC)[C@@H](O)C(O)[C@H]12 (stereo not given in full)
inactive: outcome (HACAT) inactive [at 17.4 µM] | Potency (HEK293T) | Potency (C33A)

C=CC(C)(O)CC/C=C(\C)C(=O)OC1CC2(C(=O)O)CCC3(C)C(=CCC4C5(C)CCC(OC6OC(COC7OCC(O)C(O)C7O)C(O)C(OC7OCC(O)C(O)C7O)C6OC6OC(CO)C(O)C(O)C6OC6OCC(O)C(O)C6O)C(C)(C)C5CCC43C)C2CC1(C)C (stereo not given)
inactive: outcome (HACAT) inactive [at 9.27 µM] | outcome (HEK293T) inactive [at 9.27 µM] | activity change, negative = cytotoxicity (C33A) 0.0336% [at 6.55 µM]

Oc1ccc([C@H]2COc3cc(O)ccc3C2)cc1
inactive: outcome (HACAT) | Potency (HEK293T) | Potency (C33A)

CC(C)CC(=O)n1cc(C(N)=O)c(=O)cc1C(O)c1ccccc1 (stereo not given)
inactive: outcome (HACAT) | Potency (HEK293T) | Potency (C33A)

C/C=C(\C)C(=O)OC[C@H]1O[C@H](O[C@H]2O[C@H](CO)[C@@H](OC(=O)/C(C)=C/C)[C@H](O)[C@H]2O[C@@H]2O[C@H](CO)[C@@H](O)[C@H](O)[C@H]2O)[C@H](O[C@@H]2O[C@H](CO)[C@@H](O)[C@H](O)[C@H]2O)[C@@H](O)[C@@H]1O
inactive: outcome (HACAT) inactive [at 9.27 µM] | outcome (HEK293T) inactive [at 9.27 µM] | activity change, negative = cytotoxicity (C33A) 3.37% [at 11.6 µM]

CC(C)c1nc(N(C)S(C)(=O)=O)nc(-c2ccc(F)cc2)c1/C=C/[C@@H](O)C[C@@H](O)CC(=O)O
inactive: outcome (HACAT) | Potency (HEK293T) | Potency (C33A)

CC1(C)CCC[C@@]2(C)[C@H]1[C@H](O)C=C1COC(=O)[C@@]12O
inactive: outcome (HACAT) | Potency (HEK293T) | Potency (C33A)

O=C1[C@H](O[C@@H]2O[C@H](CO)[C@@H](O)[C@H](O)[C@H]2O)Oc2ccccc2N1O
inactive: outcome (HACAT) | Potency (HEK293T) | Potency (C33A)

C[C@@H]1O[C@@H](O[C@H]2[C@H](OC(=O)[C@]34CCC(C)(C)C[C@H]3C3=CCC5[C@@]6(C)C[C@H](O)[C@H](O[C@@H]7O[C@H](CO)[C@@H](O[C@@H]8O[C@H](CO)[C@@H](O)[C@H](O)[C@H]8O)[C@H](O)[C@H]7O)[C@@](C)(CO)C6[C@H](O)C[C@@]5(C)[C@]3(C)C[C@H]4O)OC[C@H](O)[C@@H]2O)[C@H](O)[C@H](O)[C@H]1O[C@@H]1OC[C@@H](O)[C@H](O[C@@H]2OC[C@](O)(CO)[C@H]2O)[C@H]1O (stereo not given in full)
inactive: outcome (HACAT) inactive [at 9.27 µM] | outcome (HEK293T) inactive [at 9.27 µM] | activity change, negative = cytotoxicity (C33A) 12.9% [at 6.55 µM]

CC/C=C/CC1=C(CCCCCCCC(=O)O)CCC1=O
inactive: outcome (HACAT) | Potency (HEK293T) | Potency (C33A)

O=C(c1ccc(F)cc1)C1CCN(CCn2c(=O)nc3n(c2=O)CCCC3)CC1
inactive: outcome (HACAT) inactive; activator | Potency (HEK293T) | Potency (C33A)

Cc1cc(O)c(C(C)C)cc1O[C@@H]1O[C@H](CO)[C@@H](O)[C@H](O)[C@H]1O
inactive: outcome (HACAT) | Potency (HEK293T) | Potency (C33A)

CC(=O)O[C@@H]1[C@H]2[C@@H](OC(=O)c3ccccc3)[C@@H](C)C[C@]2(O)[C@H](OC(C)=O)[C@@]2(C)[C@@H]3CC(C)(C)C(=O)[C@]3(OC(C)=O)C[C@@]12C
inactive: outcome (HACAT) inactive [at 17.4 µM] | Potency (HEK293T) | Potency (C33A)
